Hits are enriched below; roughly 17% of the tested compounds scored in any of these assays.
ClpP mod – qHTS Assay for Activators of ClpP; ATP-dependent Clp protease proteolytic subunit (Bacillus subtilis (strain 168)), P80244; purified B. subtilis ClpP, FRET peptide cleavage, 20 min; Potency, µM (series often up to 57.5 µM), for the others: top-dose activity change, negative = active; 340,000 tested, 1.9% active; active = well fitted falling curve with a large enough effect; inconclusive = small, poorly fitted or top-dose-only effect; inactive = no such curve, though single readings can be large or run the other way; note: the source files actives as falling curves though it sought activators and does not explain the sign; nearly all actives have a fitted effect of over 65% in size
Target sequence (P80244 whole entry, looked up): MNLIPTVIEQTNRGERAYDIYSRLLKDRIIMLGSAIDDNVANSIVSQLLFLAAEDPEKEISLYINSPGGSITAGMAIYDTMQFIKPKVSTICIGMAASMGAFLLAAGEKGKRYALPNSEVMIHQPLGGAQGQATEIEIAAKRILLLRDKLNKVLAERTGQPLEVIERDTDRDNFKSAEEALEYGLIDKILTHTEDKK
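Purified B. subtilis ClpP, 10 microg/mL final in Tris/HCl pH8 with KCl, BSA, glycerol and Tween-20, cleaved an Abz/nitrotyrosine-quenched decapeptide. Fluorescence (ex 320, em 430) was read at 0 and 20 min at room temperature. Delta was normalized to 5.8 microM ADEP and DMSO/no-enzyme controls.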
TDP1 cell noCPT – qHTS for Inhibitors of human tyrosyl-DNA phosphodiesterase 1 (TDP1): qHTS in cells in absence of CPT | Potency, µM (highest dose often 46.2 µM), for inactives: at the top dose activity change, negative = growth inhibition, actives largely listed as inhibitors | DT40 Tdp1-/- hTDP1 cells, no CPT, ATP luminescence, 48 h | 420,000 tested, 15% active | AID 686978, 2013; note: % is set by controls: 0 for no effect and ±100 for the full control effect; nearly all actives have a fitted effect of over 55% in size
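Chicken DT40 Tdp1-/- cells complemented with human TDP1, screened without camptothecin (DMSO vehicle only), 400 cells/well. Compounds pin-transferred, cells incubated at 37 °C for at least 48 hr. Growth read as ATP-dependent luminescence (CellTiter-Glo, 30 min at RT).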
TDP1 inh – blocks human tyrosyl-DNA phosphodiesterase 1. recombinant TDP1, AlphaScreen DNA substrate cleavage. Potency, µM (top dose mostly 130 µM), for the others: at the top dose activity change, negative = inhibition, usual class: inhibitors. 350,000 tested, 0.28% active. AID 485290; note: % is set by controls: 0 for no effect and ±100 for the full control effect; nearly all actives have a fitted effect of over 40% in size
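Here, a 5' biotin and 3' phosphotyrosine-FITC DNA oligonucleotide reports Tdp1 activity: intact substrate bridges AlphaScreen beads, while cleavage leaves a 3' phosphate and drops signal. All incubations at room temperature.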
TDP1 cell CPT – growth inhibition of DT40 Tdp1-/-;hTDP1 cells with camptothecin (screen for TDP1 inhibitors) | 420,000 tested, 12% active | chicken DT40 Tdp1-/-;hTDP1 cells + 20 nM CPT, ATP luminescence, 48 h | Potency, µM (titrated, usually from 46.2 µM), without a hit: top-dose activity change, negative = growth inhibition, most hits filed as inhibitors | AID 686979; note: % is set by controls: 0 for no effect and ±100 for the full control effect; nearly all actives have a fitted effect of over 55% in size
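Cell growth measured by CellTiter-Glo luminescence after a minimum 48 h, 37 C compound exposure with 20 nM CPT in Tdp1-knockout DT40 cells stably expressing hTDP1, seeded 400/well; qHTS titration format.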
Numbers without * were called inactive; ? = inconclusive; · = not tested or not shown; ! = not confirmed by another sample; [ ] = another dose, or the depositor's remark. Unless noted, calls come from the whole dose curve; as a rule, active = well fitted curve in the direction sought with a large enough effect; inconclusive = small, poorly fitted or top-dose-only effect, or another doubt; inactive = no such curve, though single readings can be large; an effect the other way counts as inactive or inconclusive. Potency is the fitted concentration of half-maximal effect.

SMILES	ClpP mod	TDP1 cell noCPT	TDP1 inh	TDP1 cell CPT
C[C@]12CC[C@H](O)C[C@H]1CC[C@@H]1[C@@H]2CC[C@]2(C)[C@@H](C3=CC(=O)OC3)CC[C@]12O	0%	12µM*	·	?
CC[C@]1(O)CC(O[C@@H]2CC(N(C)C)C(O)C(C)O2)c2c(cc3c(c2O)C(=O)c2c(O)ccc(O)c2C3=O)C1C(=O)OC (some centres not stated)	·	1.3µM*	10%[56.1 µM]	1.5µM*
CCCCCCCCCCCCCC(=O)OC1C(C)[C@@]2(O)C(C=C(CO)C[C@]3(O)C(=O)C(C)=C[C@H]23)[C@@H]2C(C)(C)[C@]12OC(C)=O (some centres not stated)	·	?	10%[56.1 µM]	?
CCCN(CCC)[C@H]1CCc2c(F)ccc(O)c2C1	·	·	-13%[56.1 µM]	·
O=C(N/N=C/c1c(O)n(CCC2=CCCCC2)c(=S)[nH]c1=O)c1ccccc1	?	?	8%	?
O=C(NN=Cc1ccc(N(CCCl)CCCl)cc1)c1cccc([N+](=O)[O-])c1	2%	?	·	?
COC(=O)OCC12CCC(O1)C1(C)C(=O)OCC21 (configuration not stated)	-1%	29µM*	-3%	?
CC1(C)C[C@H]2C=C(C=O)[C@]3(C=O)C[C@]3(C)[C@H]2C1	0%	0.82µM*	3%	0.92µM*
CC1(C)C(=O)C=C[C@@]2(C)C1=C(O)C(=O)[C@@]1(C)C2CC[C@@]2(C)C(c3ccoc3)C[C@H]3O[C@@]321 (some centres not stated)	·	12µM*	10%[56.1 µM]	12µM*
CC(C)c1c(C(=O)N(C)Cc2cccc3ncccc23)cnn1-c1nccc(-c2ccccc2F)n1	·	8.2µM*	·	4.1µM*
O=C(CN1CCCC1)Nc1ccc(Cl)cc1C(=O)c1ccccc1	·	-20%	0%	?
N#Cc1cccc(NC(=O)N2CC3(CCN(C(=O)Oc4ccccc4)CC3)C2)c1	·	?	·	-4%
CN1CCc2nc(SCc3cccc(Br)c3)c(C#N)cc2C1	62%	18µM*	5%	?
CN(C)C1C(=O)C(C(N)=O)=C(O)[C@@]2(O)C(=O)C3=C(O)c4c(O)ccc(Cl)c4[C@](C)(O)C3CC12 (some centres not stated)	·	18µM*	?	16µM*
Nc1ccc(N)cc1	·	-17%	17%	-22%
COc1ccc(C(=O)C2CCCN(Cc3ccc(C)s3)C2)c(OC)c1 (configuration not stated)	·	21µM*	0%	?
CCCCC/C=C\C/C=C\C/C=C\C/C=C\CCCC(=O)NCC(=O)O	·	-3%[4.12 µM]	32µM*!	2%[4.12 µM]
CN1C(=O)C(=Cc2coc3ccccc3c2=O)C(=O)N(C)C1=O	3%	23µM*	0%	?
Cc1cc(Br)c(NC(=O)CN2CC=C(c3ccccc3)CC2)c(Br)c1	·	?	3%	1%
COc1cc([C@@H]2c3cc4c(cc3[C@H](OC(C)=O)[C@H]3COC(=O)[C@@H]23)OCO4)cc(OC)c1OC	0%	1.1µM*	1%	1.1µM*
CC[C@H](CO)NC(=O)[C@H]1C=C2c3cccc4[nH]cc(c34)C[C@@H]2N(C)C1	·	·	4%[56.1 µM]	·
C[C@@H]1CC[C@H]2[C@H](C)[C@H]3CC[C@@]4(O)[C@@H]5CC(=O)[C@H]6CC(=O)CC[C@]6(C)[C@H]5C[C@H]4[C@@H]3CN2C1	·	·	6%	·
CCCOC(=O)COc1cc(C)cc2oc(=O)c3c(c12)CCC3	25µM*	5%	0%	-2%
CC(=O)N1CCCc2cc(S(=O)(=O)N3CCCC(C(=O)N4CCN(c5ccccc5F)CC4)C3)ccc21 (configuration not stated)	-1%	5.8µM*	0%	3.7µM*
CCCCCCCCn1sccc1=O	0%	1.2µM*	0%	0.73µM*
SMILES	ClpP mod	TDP1 cell noCPT	TDP1 inh	TDP1 cell CPT
CC(=O)Oc1ccc(/C=C/c2cc(OC(C)=O)cc(OC(C)=O)c2)cc1	·	12µM*	3%	?
NC(=O)C(c1ccccc1)(c1ccccc1)[C@@H]1CCN(CCc2ccc3c(c2)CCO3)C1	·	19µM*	·	?
C[C@]12CCC3C(CC[C@H]4C[C@@H](O)CC[C@]34C)C1C[C@@H](Br)[C@H]2O (some centres not stated)	·	·	2%	·
CCOc1ccc(NC(=S)NC2CC3CCC(C2)N3Cc2ccco2)cc1 (configuration not stated)	·	?	5%	?
Cc1ccc(C)c(N2CCN(C(=O)CCNS(=O)(=O)c3ccc4c(c3)oc(=O)n4C)CC2)c1	-4%	?	4%	?
COc1ccc(C2NCc3ccc4c(c3-n3cccc32)OCO4)cc1O (configuration not stated)	2%	4.6µM*	9%	4.1µM*
CN1CCC2=C[C@H](O)[C@@H]3OC(=O)c4cc5c(cc4[C@H]3[C@H]21)OCO5	·	·	-2%[56.1 µM]	·
Cc1cc(C)cc(NC(=O)CN2C(=O)CN=C(c3ccccc3)c3cc(Cl)ccc32)c1	2%	?	4%	21µM*
CC(C)N(C(=O)CCl)c1ccccc1	-1%	8.2µM*	11%[56.1 µM]	6.5µM*
Cc1cc(OCC(=O)N2CCN(CCc3ccncc3)CC2)ccc1Cl	0%	?	6%	?
CCOc1ccc(-c2nc3ccc(-c4nc5ccc(N6CCN(C)CC6)cc5[nH]4)cc3[nH]2)cc1	·	·	27%	·
C=C(C)C(=O)OCC1CO1 (configuration not stated)	·	·	15%	·
Cc1cc(OCC(=O)Nc2cc(C)nn2-c2ccccn2)c2c3c(c(=O)oc2c1)CCC3	·	·	1%	·
CCOP(=O)(OCC)C(NC(=O)c1cccc([N+](=O)[O-])c1)C(Cl)(Cl)Cl (configuration not stated)	32µM*	-1%	·	-2%
O=C(COc1ccc(Br)cc1)N1CCN(C2CCCC2)CC1	-1%	1%	7%	-8%

Screening data as filed in PubChem BioAssay.
